A short description of assay [1]: qHTS Screen of the MIPE 4.0 Collection Against Ewings Sarcoma (TC32) (AID 1259256). Further: nearly all actives have a fitted effect of over 45% in size. Further: potency means the concentration at half of the fitted maximal effect. Summed up:
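Viability screen: 48 h incubation at 37C, 95% humidity, 5% CO2 with serially titrated compound, followed by CellTiter-Glo readout.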
A general note: qHTS replaces the single test concentration by a dilution series.

Assay [2] can be described thus: P-glycoprotein substrates identified in KB-8-5-11 adenocarcinoma cell line, qHTS therapeutic library screen (AID 1346987). Further: nearly all actives have a fitted effect of over 65% in size. Further: potency means the concentration at half of the fitted maximal effect. The method, boiled down:
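Human cervical adenocarcinoma KB-8-5-11 cells, selected in colchicine to over-express P-gp and assayed without it, were exposed for 72 h to titrated compounds. An ATP-based luminescent viability signal gave AC50.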

The nature of assay [3]: NS1 protein of Zika virus - qHTS assay to identify small molecule inhibitors in human HEK 293 cells (AID 1347053). Further: nearly all actives have a fitted effect of over 55% in size. Further: potency means the concentration at half of the fitted maximal effect. The method, boiled down:
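Read-out is a two-antibody TR-FRET for ZIKV NS1, normalized between uninfected cells and infected cells. Compound added 1 h before MR766 infection at MOI 0.5; human HEK 293 cells incubated 24 h, 37 C.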

Assay [4] is described as follows: qHTS of pediatric cancer cell lines to identify multiple opportunities for drug repurposing: Primary screen for TC32 cells (AID 1347089). Further: nearly all actives have a fitted effect of over 60% in size. Further: potency means the concentration at half of the fitted maximal effect. Summed up: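 Measured quantity: luminescence from CellTiter-Glo, reflecting metabolically active TC32 cells following 48 h of compound. Curves came straight from multi-point titrations, with 8 or 11 points in primary and 11 in confirmatory screening.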

The nature of assay [5]: qHTS of pediatric cancer cell lines to identify multiple opportunities for drug repurposing: Primary screen for DAOY cells (AID 1347090). Further: nearly all actives have a fitted effect of over 55% in size. Further: potency means the concentration at half of the fitted maximal effect. The method, boiled down:
(§1)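 Viability measured as metabolically active cells via CellTiter-Glo luminescence following 48 hours of compound exposure, 11-point dilutions in confirmatory testing. 500-1,000 cells/well plated 5 hours before dosing; controls were DMSO and 2.3 µM bortezomib.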

Assay [6] can be described thus: qHTS of pediatric cancer cell lines to identify multiple opportunities for drug repurposing: Primary screen for SJ-GBM2 cells (AID 1347091). Further: potency means the concentration at half of the fitted maximal effect. Summed up: as §1
Assay [7] is described as follows: qHTS of pediatric cancer cell lines to identify multiple opportunities for drug repurposing: Primary screen for A673 cells (AID 1347092). Further: nearly all actives have a fitted effect of over 45% in size. Further: potency means the concentration at half of the fitted maximal effect. Summed up:
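Cells are plated, rested 5 h, dosed by pintool, incubated 48 h, then lysed with CellTiter-Glo and read by luminescence. DMSO is the neutral control; bortezomib at 2.3 uM final is the positive control.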

A short description of assay [8]: qHTS of pediatric cancer cell lines to identify multiple opportunities for drug repurposing: Primary screen for SK-N-MC cells (AID 1347093). Further: potency means the concentration at half of the fitted maximal effect. The method, boiled down:
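Metabolically active cells were quantified by ATP-dependent luminescence (CellTiter-Glo, 15 min at room temperature) following 48 h treatment. Cells had been plated at 500-1,000 per well and settled for 5 h beforehand.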

The nature of assay [9]: qHTS of pediatric cancer cell lines to identify multiple opportunities for drug repurposing: Primary screen for BT-37 cells (AID 1347094). Further: potency means the concentration at half of the fitted maximal effect. The method, boiled down:
(§2)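 Phenotypic viability qHTS, 48 h compound exposure, CellTiter-Glo luminescence read-out; multi-concentration dosing so that potency and efficacy derive directly from the primary screen's curves.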

Assay [10] can be described thus: qHTS of pediatric cancer cell lines to identify multiple opportunities for drug repurposing: Primary screen for NB-EBc1 cells (AID 1347095). Further: potency means the concentration at half of the fitted maximal effect. The method, boiled down:
as §2

Assay [11] is described as follows: qHTS of pediatric cancer cell lines to identify multiple opportunities for drug repurposing: Primary screen for U-2 OS cells (AID 1347096). Further: nearly all actives have a fitted effect of over 50% in size. The method, boiled down:
(§3)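 Viability after 48 h compound treatment at 37C, 500-1,000 cells/well, read as ATP luminescence with CellTiter-Glo. Primary screens used 11-point (MIPE, 0.78 nM-46 µM) or 8-point (NPC, 0.59 nM-46 µM) final concentrations; follow-up screens used 11-point dilutions.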

A short description of assay [12]: qHTS of pediatric cancer cell lines to identify multiple opportunities for drug repurposing: Primary screen for Saos-2 cells (AID 1347097). Further: nearly all actives have a fitted effect of over 40% in size. Further: potency means the concentration at half of the fitted maximal effect. Summed up:
as §2

The nature of assay [13]: qHTS of pediatric cancer cell lines to identify multiple opportunities for drug repurposing: Primary screen for SK-N-SH cells (AID 1347098). Further: nearly all actives have a fitted effect of over 65% in size. Further: potency means the concentration at half of the fitted maximal effect. The method, boiled down: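 Cells (500-1,000/well) rested 5 h, then received compounds for 48 h; metabolically active cells were measured by CellTiter-Glo luminescence. Final concentrations spanned up to 46 µM (MIPE, 11-point) or 0.59 nM-46 µM (NPC, 8-point) in primary screens, 11-point in follow-ups.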

Assay [14] can be described thus: qHTS of pediatric cancer cell lines to identify multiple opportunities for drug repurposing: Primary screen for NB1643 cells (AID 1347099). Further: nearly all actives have a fitted effect of over 50% in size. Further: potency means the concentration at half of the fitted maximal effect. The method, boiled down: as §2
Assay [15] is described as follows: qHTS of pediatric cancer cell lines to identify multiple opportunities for drug repurposing: Primary screen for LAN-5 cells (AID 1347100). Further: potency means the concentration at half of the fitted maximal effect. The method, boiled down: as §3

Inconclusive results are not listed. Calls of active or inactive are those of the source. The call rests on the fitted dose curve; in most records, active means well fitted curve in the direction sought with a large enough effect; inconclusive means small, poorly fitted or top-dose-only effect, or another doubt; inactive means no such curve, though single readings can be large; an effect the other way counts as inactive or inconclusive.

Regarding `CN(N=O)C(=O)N[C@H]1C(O)OC(CO)[C@@H](O)[C@H]1O` (stereo partly specified), the Potency entry in assay [1], in assay [2], in [3], in assay [4], in assay [5] and in assay [6] was “inactive” in each case. Further, the Potency entry in [7], in assay [8], in assay [9], in assay [10], in assay [11] and in [12] was “inactive” in each case. Further, the Potency entry in [13], in [14] and in assay [15] was “inactive” in each case.

With `C=C1C(=O)O[C@H]2[C@@H]1CCC(C)=CCC[C@@]1(C)O[C@@H]21`, the Potency is 9.35 µM (active) in [1]; 23.5 µM (active) in assay [2]; 9.35 µM (active) in assay [3]; 23.4 µM (active) in [4]; 9.35 µM (active) in assay [5]; 8.33 µM (active) in [6]. Also, the Potency was 7.43 µM (active) in [7]; 7.43 µM (active) in assay [8]; 5.26 µM (active) in assay [10]; 3.32 µM (active) in assay [12]; 8.33 µM (active) in [14]; 7.43 µM (active) in [15].

`N#Cc1cc(NC(=O)Nc2nnc(-c3ccncc3)s2)ccc1-c1cn[nH]c1`: the Potency result in assay [1], in [2], in assay [3], in assay [4], in assay [5] and in [6] was “inactive” throughout. Besides, the Potency entry in assay [7], in [8], in [9], in assay [10], in [11] and in assay [12] was “inactive” each time. The Potency result in [15] was “inactive”.

As for `CCCCCCCCCCCC(CC1OC(=O)C1CCCCCC)OC(=O)C(CC(C)C)NC=O` (stereo unspecified), the Potency result in [1], in [2], in assay [3], in assay [4], in assay [5] and in assay [7] was “inactive” in each case. Besides, the Potency entry in [9], in assay [11] and in [15] was “inactive” each time. Also, the Potency is 9.35 µM (active) in assay [6], 18.7 µM (active) in assay [10] and 14.8 µM (active) in assay [12].

Regarding `Nc1cccc2c1C(=O)N(C1CCC(=O)NC1=O)C2=O` (stereo unspecified), the Potency in assay [1] is 0.0042 µM (active). For the same compound, the Potency result in assay [2], in assay [3], in assay [4], in assay [5], in assay [6] and in assay [8] was “inactive” in each case. Also, the Potency entry in assay [9], in assay [10], in assay [11], in assay [14] and in [15] was “inactive” in each case.

Regarding `Cn1cnc2c(F)c(Nc3ccc(Br)cc3F)c(C(=O)NOCCO)cc21`, the Potency entry in assay [1], in assay [2], in assay [3], in assay [4], in [5] and in assay [6] was “inactive” throughout. The Potency entry in assay [7], in assay [8], in [9], in assay [12] and in [14] was “inactive” throughout.

As for `CN(C)CC[C@H](c1ccc(Cl)cc1)c1ccccn1`, the Potency result in assay [1], in [2], in assay [3], in assay [4], in [6] and in [9] was “inactive” each time. In addition, the Potency entry in assay [10], in [11], in [12] and in [15] was “inactive” in each case. The Potency in assay [5] is 23.5 µM (active); in [8] it was 10.5 µM (active).

For `COC(=O)[C@@H]1[C@H]2C[C@@H]3c4[nH]c5ccccc5c4CCN3C[C@@H]2CC[C@@H]1O`, the Potency entry in assay [1], in assay [2], in assay [3], in assay [4], in assay [5] and in assay [6] was “inactive” in each case. In addition, the Potency entry in assay [10], in assay [11], in assay [12], in assay [13] and in [15] was “inactive” throughout. Moreover, the Potency in assay [8] was 2.96 µM (active).

As for `NC(=O)c1ncn([C@@H]2O[C@H](CO)[C@@H](O)[C@@H]2O)c1N`, the Potency entry in [1], in [2], in assay [3], in [4], in assay [5] and in assay [6] was “inactive” in each case. The Potency result in assay [7], in assay [9], in [10], in assay [11], in assay [13] and in assay [14] was “inactive” each time. Further, the Potency entry in [15] is “inactive”.

For `C[C@@H](NCc1cc2ccccc2[nH]1)c1cccc2ccccc12`, the Potency result in [1], in assay [2], in assay [3], in assay [4], in assay [5] and in assay [6] was “inactive” throughout. In addition, the Potency result in assay [9], in assay [11], in [12], in assay [13], in [14] and in assay [15] was “inactive” each time.

In the case of `COC(=O)C=CC(=O)OC`, the Potency in assay [1] was 14.8 µM (active); in assay [5] it was 1.87 µM (active); in assay [7], 7.43 µM (active); in assay [8], 0.0037 µM (active); in assay [13], 15.2 µM (active); in assay [14], 7.43 µM (active). The Potency entry in assay [2], in assay [3], in assay [4], in assay [6], in assay [9] and in assay [11] was “inactive” throughout. The Potency entry in assay [12] and in assay [15] was “inactive” each time.

As to `N#CC(=C(O)c1ccc(Cl)cc1Cl)c1nc2cc(Cl)ccc2c(=O)[nH]1`, the Potency entry in assay [1], in [2], in assay [3], in assay [4], in [5] and in assay [6] was “inactive” in each case. The Potency entry in assay [7], in assay [9], in assay [11], in assay [13] and in assay [15] was “inactive” each time. Also, the Potency in assay [14] was 20.9 µM (active).

With `C=CC1=C(C(=O)O)N2C(=O)[C@@H](NC(=O)C(=NO)c3csc(N)n3)[C@H]2SC1`, the Potency entry in assay [1], in [2], in [3], in assay [4], in assay [5] and in assay [6] was “inactive” in each case. The Potency result in [7], in assay [8], in [9], in assay [10], in assay [11] and in [12] was “inactive” in each case. Besides, the Potency result in assay [14] and in [15] was “inactive” each time.

Take `CCN(C(=O)c1c(O)c2c(Cl)cccc2n(C)c1=O)c1ccccc1`: the Potency entry in assay [1], in assay [2], in assay [3], in assay [4], in assay [5] and in [6] was “inactive” throughout. Also, the Potency entry in [10], in [11], in assay [13], in assay [14] and in assay [15] was “inactive” each time. Besides, the Potency in [9] was 21.7 µM (active).

These data come from PubChem BioAssay (NCATS).
